# A selection: hits, their analogues and other compounds. The true share with any hit is near 13%.
# Pf growth 48h = P. falciparum growth inhibition at 48 hours (one generation). P. falciparum luciferase growth in erythrocytes, 48 h. Potency, µM (highest dose often 28.7 µM), for the others: at the highest dose activity change, negative = inhibition, hits mostly inhibitors. actives 5.9% (n = 310,000); further: potency means the concentration at half of the fitted maximal effect
#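 Compounds are pin-transferred into medium, infected erythrocytes (2% hematocrit, 0.1% parasitemia final) are added, and plates sit one parasite generation at 37 C in 5% CO2. Detection reagent is then added and luminescence measured.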
# HCV inh = inhibitors of hepatitis C virus infection; actives 3.4% (n = 340,000); Potency, µM (top dose mostly 41.8 µM), for the others: at the top dose activity change, negative = inhibition, usual class: inhibitors; Huh7.5.1 HCVcc-Cre infection, luciferase reporter, 44 h; further: potency means the concentration at half of the fitted maximal effect
#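 After 44 h co-culture of compound, cells and HCVcc-Cre (~0.5 moi), substrate is added for 15 min at room temperature and luciferase measured over 15 sec. Cells were seeded at 1,000/well and pre-cultured 4 h.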
# HCMV antiviral = inhibitors of human cytomegalovirus. HFF cells, HCMV-luciferase reporter, 72 h; active compounds read low. activity change, negative = inhibition, % at 57.5 µM. actives 4.5% (n = 410,000); in the data active means activity change below about -60%; inconclusive means no clear call, values can overlap the other calls; inactive means above about -39%
#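 Cell-based, HFFs, 1000 cells/well, 16 h 37C; cpds in DMSO + HCMV-luc, MOI 1 PFU/cell; 72 h 37C; OneGlo luminescence after 5 min RT; norm. to buffer vs Salinomycin 10uM.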
# Pf growth 96h = P. falciparum growth inhibition at 96 hour, primary screen for plastid delayed-death inhibitors; P. falciparum luciferase reporter growth, 96 h; Potency, µM (highest dose often 28.7 µM), for inactives: at the top dose activity change, negative = inhibition, most hits filed as inhibitors; actives 6.9% (n = 320,000); AID 504834; further: potency means the concentration at half of the fitted maximal effect
#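 96 h incubation, 37 C, 5% CO2, of luciferase-reporter P. falciparum-infected RBCs (2% hematocrit, 0.05% parasitemia final) with test compounds; endpoint luminescence.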
# The depositor's hits bear a star; ? = inconclusive; / = not tested or not shown; + = active, no number; ! = a repeat was not active; [ ] = another dose, or the depositor's remark. Unless noted, the call rests on the fitted dose curve; in most records, active means well fitted inhibition curve with a large enough effect; inconclusive means small, poorly fitted or top-dose-only effect, or another doubt; inactive means no such curve, though single readings can be large or run the other way. On the % scale 0 is the no-effect control and ±100 the full control effect.
SMILES,Pf growth 48h,HCV inh,HCMV antiviral,Pf growth 96h
C=Cc1ccc(Cn2c(C(=O)O)c(CNCc3ccccc3)c3ccc(C)cc32)cc1,/,/,-102.4*,/
O=C(c1ccc2ccccc2c1)N1CCn2c(nnc2C(=O)N2CCOCC2)C1,/,/,-0.9,/
CCc1ccccc1N1CSC2=C(C#N)C(c3cc(OC)c(OC)cc3OC)CC(=O)N2C1 (stereo unspecified),13.1µM*,?,8.3,68.3%
COc1ccc(NC(=O)COc2cccc3c2CCN(Cc2cccnc2)C3=O)c(OC)c1,5.22µM*,-21.8%,?,1.31µM*
CCOC(=O)c1ccc(NC(=O)Nc2ccc(F)cc2)cc1,/,?,-12.6,13.1µM*
O=C1c2ccccc2C(Nc2cccnc2)N1Cc1ccccc1Cl (stereo unspecified),?,4.7%,-5.0,2.7%
CC(=O)[O][Hg][c]1ccccc1,1.51µM*,/,/,3.01µM*
Cc1cccc(N2C(=O)N(Cc3cccc(C#N)c3)c3ccccc3S2(=O)=O)c1,/,/,1.1,/
COc1cccc(Cn2c(CNS(=O)(=O)c3ccc(F)c(Cl)c3)nc3cccnc32)c1,/,/,-13.8,/
CO/N=C(/C(=O)N[C@@H]1C(=O)N2C(C(=O)O)=C(C[n+]3ccc(N)n3CCO)CS[C@H]12)c1csc(N)n1,-5.7%,/,/,10.7µM*
OCC1CCCN(c2nc(CN3CCCCC3)nc3scc(-c4ccccc4)c23)C1 (stereo unspecified),0.0%,?,?,?
O=C(Nc1ccc(Cc2ccc(NC(=O)N3CCOCC3)cc2)cc1)N1CCOCC1,?,?,112.8,4.15µM*
O=C(NCc1ccc(F)cc1)c1noc2c1CCCCC2,31.4%,?,20.8,?
COc1ccccc1N1CCN(C(=O)c2cccc(S(=O)(=O)N3c4ccccc4CC3C)c2)CC1 (stereo unspecified),/,10µM*,-34.9,/
CCc1ccc(NC(=O)c2ccc(OC)c([N+](=O)[O-])c2)cc1,24.0%,?,1.3,?
COc1ccc(NC(=O)C2CCCN(S(=O)(=O)c3ccc4[nH]c(=O)ccc4c3)C2)cc1OC (stereo unspecified),24.5%,8.5%,-5.9,11.7µM*
Cc1ccccc1Nc1nc(N)nc(COC(=O)c2ccccc2)n1,190.7%,-16.2%,-13.3,470.9%
O=C(c1ccccc1)c1ccccc1N1C(=O)C=CC1=O,?,?,-92.6*,-14.3%
CN1CCC(=C2c3ccccc3CC(=O)c3sccc32)CC1,14.7µM*,?,-65.3*!,10.4µM*
CCOc1ccc2[nH]c3c(N4CCC5(CC4)OCCO5)ncnc3c2c1,?,?,-21.3,11.7µM*
CCOC(=O)c1cnc(NCc2ccc(Cl)cc2)c2ccccc12,/,/,35.2,/
Cc1ccc(S(=O)(=O)N2CCC3(CC2)OCCN3S(=O)(=O)c2cccs2)cc1,?,?,-24.0,?
COc1ccc(Br)cc1CNC(=O)c1nn(-c2ccc(C)cc2)c(=O)c2c1c1ccccc1n2C,/,/,22.8,/
COc1ccc(OC)c(S(=O)(=O)Nc2c(C)n(C)n(-c3ccccc3)c2=O)c1,-7.5%,3.3%,10.3,14.7µM*
C#CCOc1ccccc1C(=O)NNc1ccc([N+](=O)[O-])cc1[N+](=O)[O-],/,/,44.8,/
SMILES,Pf growth 48h,HCV inh,HCMV antiviral,Pf growth 96h
CC(C)(C)N(CC#CCC1(O)c2ccccc2-c2ccccc21)CCO,?,8.3%,?,11.7µM*
Oc1ccccc1C=NC(N=Cc1ccccc1O)c1ccccc1O (stereo unspecified),/,/,6.0,/
COc1ccc(CN2CCC(CO)(CCOc3ccccc3)CC2)cc1C,10.4µM*,-9.1%,-22.0,4.1%
c1ccc2c(N3CCCCC3)nc(N3CCCCC3)nc2c1,1.0%,-24.3%,-37.9,/
COC(=O)[C@@]12C[C@@H](CC(=O)NCC3CCCCC3)C(=O)N(Cc3ccc4c(c3)OCO4)C1=CCC(C)(C)C2,/,/,4.4,/
CCOC(=O)c1c(C)oc2nc(C)nc(NCCc3ccc(OCC)c(OCC)c3)c12,/,/,-12.9,/
O=[N+]([O-])c1ccc(O)c2cccnc12,1.8%,?,-10.3,47.3%[5.75 µM]
O=C(COC(=O)CCN1C(=O)/C(=C\C=C\c2ccccc2)SC1=S)Nc1cc(F)ccc1F,-12.8%,3.9%,-62.0*,1.2%
O=C(NC(c1ccc(Cl)cc1)c1cc(Cl)c2cccnc2c1O)c1cccnc1 (stereo unspecified),1.17µM*,?,-101.4*,46.0%
CSc1ccc(CCNC(=O)CCc2c(C)nc3c(-c4ccccc4)c(C)nn3c2C)cc1,/,/,-5.5,/
COc1ccc(OC)c(Nc2nc(-c3sc(NC(=O)c4ccccc4)nc3C)cs2)c1,?,/,/,-21.9%
Cc1ccccc1NC(=O)COC(=O)/C=C/c1cn(-c2ccccc2)nc1-c1cccnc1,?,-17.5%,-29.4,?
C[C@@]12C(=O)OC(=O)[C@]1(C)[C@H]1CC[C@@H]2O1,2.03µM*,/,/,1.02µM*
Oc1ccc(CNCc2ccc3c(c2)OCO3)c2cccnc12,8.28µM*,/,/,?
COc1ccc(OC)c(N/C(=N/C(=S)Nc2ccccc2)Nc2nc(C)cc(C)n2)c1,?,?,-36.1,?
COc1ccccc1C(=O)Nc1ccccc1OCc1cc(=O)n2c(C)csc2n1,/,/,15.9,/
CCOC(=O)c1cc(-c2ccc(F)cc2)n(CCC(=O)Nc2nc3ccc(OC)cc3s2)c1C,/,/,0.0,/
Cc1ccc(NC(=O)C2C3C=CC4(O3)C2C(=O)N(CCCN2CCOCC2)C4C(=O)NC2CCCCC2)cc1Cl (stereo unspecified),2.1%,?,-14.4,2.08µM*
O=C(c1cccs1)N1CCN(Cc2ccccc2)CC1,1.7%,?,60.6,17.9%
O=C1CCC[C@H]2[C@@H](Cc3ccccc3)[C@@H](NCc3cccs3)CC[C@]23CCCN13,/,/,-10.6,/
COC(=O)CC1=C(C(=O)OC)C(c2cccs2)C(C#N)=C(N)O1 (stereo unspecified),-13.0%,22.2%,-100.7*,/
CCC(C)(C)n1nnnc1C(c1ccc2ncccc2c1)N1CCCC(C)C1 (stereo unspecified),?,-8.4%,-26.2,10.4µM*
CCn1c(SCc2ccc(C(=O)Nc3cc(C)cc(C)c3)cc2)nnc1-c1ccncc1,?,11.2µM*,-61.5*,-3.2%
CCc1[nH]nc(C(=O)NC2CCCN(Cc3ccccc3F)C2)c1C (stereo unspecified),0.0%,-27.7%,-16.3,13.1µM*
O=C(/C=C/c1cn(-c2ccccc2)nc1-c1cccnc1)N1CCCCC1,?,?,-60.2*,?
SMILES,Pf growth 48h,HCV inh,HCMV antiviral,Pf growth 96h
CC(C)NC(=O)N(C)C[C@H]1OCCCC[C@@H](C)Oc2ccc(N(C)C)cc2C(=O)N([C@H](C)CO)C[C@@H]1C,/,/,-22.2,/
O=C(NC(Cc1ccc2c(c1)OCO2)C(=O)N1CCCC1C(=O)O)c1ccccc1 (stereo unspecified),7.3%,16.0%,-24.6,-8.5%
CS(=O)(=O)c1nc(-c2ccc(Br)cc2)cc(-c2ccccc2)c1C#N,/,?,-98.8*,?
COc1cccc(N2CCN(C(=O)c3cc4c(s3)-c3ccccc3OC4)CC2)c1,-1.6%,10.3%,86.5,4.15µM*
O=C(N/N=C/c1ccc(O)c([N+](=O)[O-])c1)c1ccncc1,18.7%,0.3%,-7.8,1.9%
Cc1ccc(S(=O)(=O)O/N=C2\CCCc3ccccc32)cc1,/,15.3%,89.7,-3.7%
Cc1cccc(C(=O)Nc2ccc(N3CCN(c4ccc(C(F)(F)F)cn4)CC3)nc2)c1,?,16.0%,-31.7,-8.6%

# Source: PubChem
